± gives the standard deviation of the averaged measurements.

Common to all, as to details: concentration: 10 µM; 24 h
The subject of test [1] is HCC1569. The test is described as follows: cell number relative to DMSO (% of DMSO); higher = more cells (less growth inhibition / toxicity). A digest of the protocol: (§1)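 For HCC1569 and TDF cells, compounds at 10 µM were applied for 24 h at 37 °C in triplicate in 384-well plates. Cells were fixed in 3.7% formaldehyde, stained for H1.0 and with DAPI, and imaged at ×10 over six fields per well. The endpoint, H1.0 nuclear intensity or cell number, is shown as percent of the plate control using the median of replicates. Positional effects were smoothed for HCC1569 only.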

Test [2] deals with TDF. Described as above. A digest of the protocol: as §1
Test [3] has as its system TDF. The test is described as follows: H1.0 immunofluorescence intensity relative to DMSO (% of DMSO); higher = stronger H1.0 induction, active = 120 or more. The method in brief:
as §1

The subject of test [4] is HCC1569. The test is described as follows: H1.0 immunofluorescence intensity relative to DMSO (% of DMSO); higher = stronger H1.0 induction, active = 140 or more. A digest of the protocol:
as §1
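For H1.0 immunofluorescence intensity relative to DMSO in this document: TDF is a line of transformed human dermal fibroblasts of mesenchymal origin.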
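For cell number relative to DMSO in this document: TDF denotes transformed human dermal fibroblasts of mesenchymal origin.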

On to `O=C(O)C=CC(=O)O.O=[N+]([O-])c1ccc2nc(N3CCNCC3)ccc2c1` [Quipazine, 6-nitro-, maleate], for which the cell number in test [1] is 96.6; in test [2], 95.5. Besides, the values for the H1.0 immunofluorescence intensity in test [3] and in test [4] were 95.2 (inactive) and 107 (inactive), respectively.
Taken in the same sequence, the figures for `COc1ccc2c(c1)[nH]c1c(C)nccc12` [Harmine] were 87.2 ± 2.5, 94.9 ± 3.2, 99.7 (inactive) and 106 (inactive).
The like results for `CC(C)CC(NP(=O)([O-])OC1OC(C)C(O)C(O)C1O)C(=O)NC(Cc1c[nH]c2ccccc12)C(=O)[O-].[Na+].[Na+]` (configuration not stated) [Phosphoramidon disodium] were, in that order, 99.6, 110, 90.6 (inactive) and 102 (inactive).
Taken in the same sequence, the figures for `O=C(O)CC[N+](=O)[O-]` [3-Nitropropionic acid] were 103, 109, 89.6 (inactive) and 84.9 (inactive).
For the compound `Br.COc1c2c(cc3c1OCO3)CCN(C)C2` [Hydrocotarnine HBr], the values for the cell number in test [1] and in test [2] were 102 and 107, respectively. Moreover, the H1.0 immunofluorescence intensity is 104 (inactive) in test [3] and 92.6 (inactive) in test [4].
The like results for `CC(C)Oc1cccnc1N(C)C1CCN(Cc2ccccc2)CC1.O=C(O)C=CC(=O)O` were, in that order, 103, 106, 99 (inactive) and 112 (inactive).
The like results for `CC1OC(OC2CC(O)C3(CO)C4C(O)CC5(C)C(C6=CC(=O)OC6)CCC5(O)C4CCC3(O)C2)C(O)C(O)C1O` (configuration not stated) [Ouabain] were, in that order, 46.2, 36.4, 125 (active) and 126 (inactive).
The like results for `C=CCN1CCC23c4c5ccc(O)c4OC2C(=O)CCC3(O)C1C5` (configuration not stated) [Naloxone] were, in that order, 98.5, 96.7, 99.5 (inactive) and 117 (inactive).
As to `C=CC12CN(C)C3C4COC(CC41)C1(C(=O)Nc4ccccc41)C32.Cl` (configuration not stated), the cell number in test [1] was 102; in test [2] it was 111. In addition, the H1.0 immunofluorescence intensity in test [3] was 101 (inactive); in test [4] it was 94.5 (inactive).
The like results for `O=C1NCN(c2ccccc2)C12CCN(CC1COc3ccccc3O1)CC2` (configuration not stated) [Spiroxatrine] were, in that order, 98.9, 105, 101 (inactive) and 97.4 (inactive).
Taken in the same sequence, the figures for `CN[C@@H]1Cc2cccc3[nH]c(=O)n(c23)C1.O=C(O)C=CC(=O)O` were 101, 105, 92.5 (inactive) and 89.2 (inactive).
Taken in the same sequence, the figures for `CCN1CC2(C)CCC(OC)C34C5CC6CCC(O)(C5C(=O)O6)C(C(O)C23)C14` (configuration not stated) [Heteratisine] were 103, 105, 96.1 (inactive) and 88.3 (inactive).
As for `O=C1C=C2C=CC3CC2(O1)C1CCCCN31` (configuration not stated) [Securinine], the cell number amounted to 87.8 in test [1] and 76.4 in test [2]. In addition, the H1.0 immunofluorescence intensity in test [3] was 102 (inactive); in test [4], 99.9 (inactive).
The like results for `Br.Br.CN(C)CCN(C)CCc1ccc(Cl)c(Cl)c1` were, in that order, 96.6, 102, 102 (inactive) and 110 (inactive).
Take `CC1CC2CCC(O2)C(C)C(=O)OC(C)CC2CCC(O2)C(C)C(=O)OC(C)CC2CCC(O2)C(C)C(=O)OC(C)CC2CCC(O2)C(C)C(=O)O1` (configuration not stated) [Nonactin]: the cell number in test [1] was 60.4; in test [2], 50.1. Moreover, the H1.0 immunofluorescence intensity is 118 (inactive) in test [3] and 148 (active) in test [4].
Regarding `CC(N)Cc1c[nH]c2ccc(O)cc12.O=C(O)C=CC(=O)O` (stereo not drawn) [alpha-Methyl-5-hydroxytryptamine maleate], the cell number in test [1] stood at 99.8; in test [2], 104. The H1.0 immunofluorescence intensity in test [3] is 90.3 (inactive); in test [4], 87.9 (inactive).
The like results for `COc1ccc2c(c1)N1C(C=C(C)C)OOC(C)(C)CC3C1C2C(O)C1(O)C(=O)N2CCCC2C(=O)N31` (configuration not stated) [Verruculogen] were, in that order, 102, 106, 96.9 (inactive) and 98.1 (inactive).
The like results for `CC(C)(C)c1cc(C=C(C#N)C#N)cc(Br)c1O` were, in that order, 99.2, 99.1, 110 (inactive) and 99.8 (inactive).
The like results for `CNC1CC(c2ccc(Cl)c(Cl)c2)c2ccccc21.Cl` (configuration not stated) [Indatraline hydrochloride] were, in that order, 84.1, 85.9, 110 (inactive) and 133 (inactive).
On to `CC12CCC(O)CC1CCC1C2CCC2(C)C(C3=CC(=O)OC3)C(O)CC12O` (configuration not stated) [Gitoxigenin], for which the results for the cell number in test [1] and in test [2] were 104 and 73.1, respectively. The H1.0 immunofluorescence intensity is 103 (inactive) in test [3] and 81.4 (inactive) in test [4].
Take `CC1CC=CC2C3OC3(C)C(C)C3C(Cc4ccccc4)NC(=O)C23OC(=O)OC=CC(C)(O)C1=O` (configuration not stated) [Cytochalasin E]: the cell number in test [1] came to 63.3; in test [2] it was 32.4. The H1.0 immunofluorescence intensity in test [3] is 226 (active); in test [4] it was 247 (active).
As for `CS(=N)(=O)CCC(N)C(=O)O` [L-Methionine sulfoximine], the cell number in test [1] came to 103; in test [2], 94. Also, the H1.0 immunofluorescence intensity was 92.5 (inactive) in test [3] and 98.4 (inactive) in test [4].
In the case of `O=c1c2ccccc2[se]n1-c1ccccc1` [Ebselen], the results for the cell number in test [1] and in test [2] were 102.1 ± 0.14 and 97.7 ± 1.2, respectively. The results for the H1.0 immunofluorescence intensity in test [3] and in test [4] were 102 (inactive) and 114 (inactive), respectively.

Source of the values: the supplement of paper PMC7156485.
